Drawing on PubChem BioAssay, this text covers z-score and composite z-score for eight compounds.

Active and inactive are the calls of the source. Unless noted, how the calls were made is not given here.

Test [1] in a line: compound effects on lung adenocarcinoma cell viability – A549, calcein-AM fluorescence, 48 h, basal, profiling panel (AID 1162). Further: test concentration not given here. The note with it: higher = more signal.
Test [2] is described as follows: compound effects on differentiated 3T3-L1 adipocyte viability – cell-based, 3T3-L1 adipocytes, calcein-AM fluorescence, 48 h, basal, profiling panel (AID 1163). Further: test concentration not given here. Particulars: 3T3-L1 adipocytes viability, higher = more signal.
A short description of test [3]: compound effects on hepatocellular carcinoma cell viability – HepG2, calcein-AM fluorescence, 48 h, basal, profiling panel (AID 1164). Further: test concentration not given here. Particulars: higher = more signal.
The nature of test [4]: compound effects on multiple myeloma cell viability – MM1S, calcein-AM fluorescence, 48 h, basal, profiling panel (AID 1165).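 Further: viability of MM1S multiple myeloma cells under basal unstimulated conditions; test concentration not given here.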 Particulars: higher = more signal.
A short description of test [5]: calcein-AM signal in unstimulated myeloma cells – cell-based, calcein-AM fluorescence, 48 h, PK04 Diversity Set, profiling panel (AID 1166).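 Further: cells grown under basal conditions without added stimulus; test concentration not given here.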 The note with it: RPMI8226 myeloma viability, higher = more signal.
The nature of test [6]: JC-1 mitochondrial signal, unstimulated HepG2 cells – cell-based, JC-1 fluorescence, 24 h, 100 nL compound, profiling panel (AID 1167). Further: test concentration not given here. The note with it: HepG2 mitochondrial potential, higher = more signal.
Test [7] is described as follows: JC-1 mitochondrial signal, unstimulated adipocytes – cell-based, JC-1 fluorescence, 3T3-L1 adipocytes, 24 h, 100 nL compound, profiling panel (AID 1168). Further: test concentration not given here. Particulars: JC-1 mitochondrial fluorescence, higher = more signal, called active from +8 up or from −8 down.
Test [8] in a line: JC-1 mitochondrial signal, unstimulated myeloma cells – cell-based, JC-1 fluorescence, RPMI8226, 24 h, 100 nL compound, profiling panel (AID 1169). Further: test concentration not given here. Particulars: JC-1 mitochondrial potential fluorescence, higher = more signal.
Test [9] can be described thus: JC-1 mitochondrial signal, unstimulated MM1S myeloma – cell-based, JC-1 fluorescence, 24 h, 100 nL compound, profiling panel (AID 1170). Further: test concentration not given here. The note with it: MM1S mitochondrial potential, higher = more signal.
A short description of test [10]: resazurin metabolic signal in A549 cells – cell-based, resazurin fluorescence, 24 h, PK04 Diversity Set, profiling panel (AID 1171). Further: test concentration not given here. The note with it: A549 viability, higher = more signal, called active from +8 up or from −8 down.
A short description of test [11]: resazurin metabolic signal in HepG2 cells – cell-based, resazurin fluorescence, 24 h, PK04 Diversity Set, profiling panel (AID 1172). Further: test concentration not given here. The note with it: HepG2 viability, higher = more signal. A general note: Resazurin is reduced to fluorescent resorufin, in cell work by metabolically active cells.
Test [12] in a line: budding yeast growth changes without added modifier – OD600, strain BY4716, 24 h, basal condition, primary screen (AID 1173). The note with it: S. cerevisiae BY4716 growth, OD600, 24 h; higher = more signal, called active from +8 up or from −8 down.
Test [13] in a line: viability profiling in MM1S myeloma cells – cell-based, resazurin fluorescence, basal, 24 h, PK04 Diversity Set, profiling panel (AID 1174). Further: test concentration not given here. The note with it: higher = more signal, called active from +8 up or from −8 down.
Test [14] deals with Dihydroorotate dehydrogenase (quinone), mitochondrial (Plasmodium falciparum (isolate 3D7)) (UniProt Q08210). The test can be described thus: inhibition of P. falciparum DHODH – biochemical, C-terminal His tag, absorbance 600 nm, primary screen (AID 1175).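 Further: recombinant parasite enzyme with a five histidine tag at its C terminus; test concentration not given here.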 Particulars: PfDHODH enzyme, DCIP absorbance 600 nm; higher = more signal, called active from +8 up or from −8 down.
Chain of Dihydroorotate dehydrogenase (quinone), mitochondrial (Plasmodium falciparum (isolate 3D7)) (Q08210 whole entry, looked up): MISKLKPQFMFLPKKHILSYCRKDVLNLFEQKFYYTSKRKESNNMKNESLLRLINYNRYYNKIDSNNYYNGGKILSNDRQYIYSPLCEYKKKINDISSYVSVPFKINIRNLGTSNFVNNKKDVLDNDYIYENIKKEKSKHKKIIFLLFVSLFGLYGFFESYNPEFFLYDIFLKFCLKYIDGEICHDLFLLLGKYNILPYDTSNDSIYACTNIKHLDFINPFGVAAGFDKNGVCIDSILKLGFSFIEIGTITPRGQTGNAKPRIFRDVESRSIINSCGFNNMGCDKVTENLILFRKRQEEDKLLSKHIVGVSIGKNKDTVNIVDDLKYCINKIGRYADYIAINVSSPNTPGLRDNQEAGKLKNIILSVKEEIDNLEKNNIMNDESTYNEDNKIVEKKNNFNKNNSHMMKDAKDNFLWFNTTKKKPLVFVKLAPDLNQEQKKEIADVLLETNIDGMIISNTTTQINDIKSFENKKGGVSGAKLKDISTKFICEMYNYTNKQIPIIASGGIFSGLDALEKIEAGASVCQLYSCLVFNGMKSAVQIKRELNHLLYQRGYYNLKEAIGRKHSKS
The nature of test [15]: inhibition of PAO1 biofilm formation – strain PAO1, LB-PBS medium, absorbance 600 nm, primary screen (AID 1176). Further: test concentration not given here. Particulars: P. aeruginosa PAO1 growth/biofilm, A600, 12 h; higher = more signal.
The nature of test [16]: growth modulation of vineyard yeast isolate – strain RM11-1a, OD600, basal, 24 h, primary screen (AID 1177).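 Further: cultures grown under basal conditions with no added stressor; test concentration not given here.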 Particulars: S. cerevisiae RM11-1a growth, OD600, 24 h; higher = more signal, called active from +8 up or from −8 down.
Test [17] is described as follows: growth of efflux-deficient E. coli DRC39 – strain DRC39, OD650, 24 h, E. coli filamentation inducers, primary screen (AID 1178).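 Further: growth measured as culture turbidity by optical density at 650 nm; test concentration not given here.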 The note with it: E. coli DRC39 acrAB, higher = more signal, called active from +8 up or from −8 down.
The nature of test [18]: growth of efflux-deficient E. coli DRC39 – strain DRC39, OD650, 48 h, E. coli filamentation inducers, primary screen (AID 1179).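 Further: screen aims at cell division blockers that make cells filament.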 Particulars: E. coli DRC39 delta-acrAB growth, higher = more signal, called active from +8 up or from −8 down.
The nature of test [19]: viability profiling in RPMI8226 myeloma cells – cell-based, resazurin fluorescence, basal, 24 h, PK04 Diversity Set, profiling panel (AID 1180).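 Further: RPMI8826 multiple myeloma cell line at 5000 cells per well; test concentration not given here.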 Particulars: higher = more signal.
In test [20] the target is E3 ubiquitin-protein ligase XIAP (Homo sapiens) (UniProt P98170). The test can be described thus: small molecules binding XIAP protein – biophysical, small-molecule microarray, fluorescence 635 nm, primary screen (AID 1181).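 Further: score merges 667 nm emission and signal to noise over triplicate slides.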 The note with it: higher = more signal.
Chain of E3 ubiquitin-protein ligase XIAP (Homo sapiens) (P98170 whole entry, looked up): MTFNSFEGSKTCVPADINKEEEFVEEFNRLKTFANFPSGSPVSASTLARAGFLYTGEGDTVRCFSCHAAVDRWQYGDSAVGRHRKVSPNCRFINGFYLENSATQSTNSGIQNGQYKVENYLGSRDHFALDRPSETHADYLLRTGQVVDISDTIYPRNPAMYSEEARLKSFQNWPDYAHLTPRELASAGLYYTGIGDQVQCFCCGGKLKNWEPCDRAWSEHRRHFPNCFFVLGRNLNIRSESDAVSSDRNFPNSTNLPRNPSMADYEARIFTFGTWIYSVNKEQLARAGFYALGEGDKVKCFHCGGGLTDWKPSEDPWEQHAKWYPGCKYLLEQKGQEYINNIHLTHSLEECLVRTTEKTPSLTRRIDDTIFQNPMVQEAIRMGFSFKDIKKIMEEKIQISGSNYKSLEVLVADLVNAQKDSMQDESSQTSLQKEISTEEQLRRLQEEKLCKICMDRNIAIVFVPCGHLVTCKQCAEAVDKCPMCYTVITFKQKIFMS

Regarding `CCOC(=O)C[C@H]1[C@H](OC(=O)Cc2ccc3c(c2)OCO3)[C@@H](NC(=O)CC(C)C)c2cc(OCCCO)ccc2N1C(=O)c1ccc2ccccc2n1`, the z-score in test [1] is 0.415; in test [2], 1.37; in test [3], -0.236; in test [4], 0.383; in [5] it was -0.577; in test [6] it was 0.218. The z-score in [7] was 0.0499 (inactive); in [8], 0.01; in test [9], -0.659; in [10], 0.194 (inactive); in [11], 0.0081; in test [12] it was -1.8 (inactive). Also, the z-score in test [13] is -0.0432 (inactive); in test [15], -1.53 (inactive); in test [16], -0.0738 (inactive); in [17], 0.57 (inactive); in test [18], -0.0185 (inactive); in test [19] it was -0.255. Besides, the composite z-score was -1.94 (inactive) in [14] and 0.514 in test [20].
For `C=CCOC(=O)[C@@H]1[C@H]2C(=O)O[C@H](c3ccccc3)[C@H](c3ccccc3)N2[C@H](c2ccc(OCCOC(=O)[C@H]3C[C@H]4C(=O)N[C@@H](CCCCN(C)C)C(=O)N4[C@H]3c3cccc(OCCO)c3)cc2)[C@@]12C(=O)Nc1ccccc12`, the z-score in [1] was -0.555; in [2], -0.453; in [3] it was -0.113; in [4], 0.293; in test [5] it was -2.17; in [6] it was -1.29. Besides, the z-score is -0.5 (inactive) in [7]; -0.928 in test [8]; -0.689 in test [9]; 0.64 (inactive) in [10]; 0.594 in test [11]; 0.756 (inactive) in [12]. Also, the z-score was 0.75 (inactive) in test [13]; -0.475 (inactive) in [15]; 0.237 (inactive) in test [16]; 0.292 (inactive) in [17]; 0.352 (inactive) in [18]; 0.835 in test [19]. For the same compound, the composite z-score is 0.0193 (inactive) in [14] and -0.0102 in test [20].
As to `CN1C(=O)C2C=CC(C(O)c3cccs3)N(N(c3ccccc3)c3ccccc3)C2C1=O` (stereo not given), the z-score in [1] was -0.404; in test [2], -1.97; in test [3] it was 0.44; in test [4] it was 0.442; in [5] it was 0.398; in test [6], 0.27. In addition, the z-score in test [7] was -1.02 (inactive); in [8] it was -0.24; in [9] it was -0.694; in test [10] it was -0.659 (inactive); in test [11] it was -0.428; in test [12], 0.754 (inactive). The z-score in test [13] is -1.13 (inactive); in [15], 0.419 (inactive); in test [16], 0.567 (inactive); in test [17], -0.483 (inactive); in [18], 0.0156 (inactive); in test [19], -0.985. The composite z-score is 0.656 (inactive) in test [14] and 0.462 in [20].
`O=C1c2ccccc2[C@](Cc2ccccc2I)(C(=O)NCCN2CCOCC2)[C@H](c2ccc(CO)cc2)N1Cc1ccccc1C(F)(F)F`: the z-score is 0.368 in test [1]; 0.469 in test [2]; -0.103 in [3]; -1.98 in test [4]; -2.7 in [5]; 1.5 in [6]. For the same compound, the z-score in [7] is 0.0392 (inactive); in test [8] it was -0.876; in test [9], -0.601; in test [10] it was -0.577 (inactive); in [11], -0.936; in test [12] it was -1.14 (inactive). The z-score in test [13] is -0.269 (inactive); in test [15], 0.0435 (inactive); in test [16], -0.538 (inactive); in test [17], 0.0398 (inactive); in [18] it was -0.46 (inactive); in test [19], -0.606. Further, the composite z-score in test [14] was -0.584 (inactive); in test [20] it was -0.0095.
As for `CC[C@@H]1C=C(C(=O)O)[C@H](c2cccc(Cl)c2)N1S(=O)(=O)c1ccc(C)cc1`, the z-score was -0.0107 in test [1]; -0.762 in test [2]; 0.223 in [3]; 0.126 in test [4]; 0.0221 in test [5]; -0.743 in test [6]. Also, the z-score was -0.41 (inactive) in test [7]; -0.623 in [8]; -0.343 in test [9]; -0.628 (inactive) in test [10]; -0.722 in test [11]; -0.423 (inactive) in test [12]. For the same compound, the z-score was -0.869 (inactive) in test [13]; -0.184 (inactive) in test [15]; -0.285 (inactive) in [16]; -0.647 (inactive) in [17]; -0.55 (inactive) in test [18]; -1.89 in test [19]. The values for the composite z-score in test [14] and in [20] were -0.831 (inactive) and 1.12, respectively.
As to `CC[C@H]1C2=C3C(CC[C@H]4C(OCc5ccc(F)cc5C(F)(F)F)OC[C@](C)([C@@H]34)N(C(=O)OC(C)(C)C)C2)C(COC(C)=O)C1COC(C)=O` (stereo not given in full), the z-score was -0.128 in [1]; -0.154 in test [2]; 0.228 in test [3]; -0.814 in test [4]; -2.5 in [5]; 3.43 in test [6]. The z-score in test [7] was -1.43 (inactive); in test [8], -0.555; in test [9] it was -1.29; in [10] it was 0.226 (inactive); in test [11], -0.409; in [12], 0.249 (inactive). The z-score in test [13] was -1.04 (inactive); in test [15] it was 0.523 (inactive); in test [16], 0.348 (inactive); in test [17], -1.26 (inactive); in test [18], -0.539 (inactive); in test [19], -0.866. Further, the composite z-score in test [14] is -0.804 (inactive); in test [20], 0.48.
Take `COc1ccc([Si](C)(C)[C@H]2[C@H](CC(=O)N(CCO)Cc3ccccc3)O[C@@]3(C(=O)N(Cc4ccc(N5C(=O)c6cccc7cccc5c67)cc4)c4ccccc43)[C@@H]2C)cc1`: the z-score in [1] was -1.12; in test [2], 1.59; in [3], -0.899; in test [4], -0.998; in [5], -3.8; in [6] it was 0.488. The z-score in test [7] was -0.381 (inactive); in test [8] it was -1.05; in test [9], -0.091; in [10] it was -2.22 (inactive); in [11], -1.14; in [12], 1.21 (inactive). Also, the z-score in test [13] was -2.21 (inactive); in test [15] it was 0.319 (inactive); in test [16], 2.45 (inactive); in test [17] it was -0.838 (inactive); in test [18], -1.02 (inactive); in test [19] it was -2.14. The figures for the composite z-score in test [14] and in test [20] were -1.51 (inactive) and 0.177, respectively.
In the case of `COC(=O)c1c2oc(c1C(=O)OC)C(=O)N[C@H](Cc1ccccc1)Cn1cc(nn1)C1(CCCCC1)NC(=O)N[C@H](CO)CC2`, the z-score in [1] was 0.78; in [2] it was 0.705; in [3], 0.286; in [4], 0.977; in test [5], 0.943; in [6], 0.381. In addition, the z-score in [7] is 0.621 (inactive); in [8], -0.662; in test [9], -1.2; in test [10], -0.547 (inactive); in test [11], 0.483; in test [12], -2.6 (inactive). In addition, the z-score in test [13] was 0.247 (inactive); in test [15], 0.772 (inactive); in test [16] it was 0.0801 (inactive); in test [17], -0.051 (inactive); in test [18], 0.565 (inactive); in test [19] it was 0.245. For the same compound, the results for the composite z-score in test [14] and in test [20] were -0.174 (inactive) and -0.113, respectively.
